# Measurements from PubChem BioAssay AID686935 (National Center for Advancing Translational Sciences (NCATS), 2013).
# Results filed as inconclusive are left out. Unmarked numbers belong to inactive results. Activity calls are given as the source filed them. Calls come from the whole dose curve; as a rule, active = well fitted curve in the direction sought with a large enough effect; inconclusive = small, poorly fitted or top-dose-only effect, or another doubt; inactive = no such curve, though single readings can be large or run the other way.
# Test: qHTS Assay for Lipid Storage Modulators: CytotoxicityAssay against Probe and Analogs
# Conditions: 3T3-L1 adipocytes cytotoxicity, imaging cell count; series mostly up to 20 µM; activity change, negative = cytotoxicity: at the top concentration
# Text: Storing lipids as a reservoir for energy or the anabolism of elementary metabolites is a common feature of probably all cells and is conserved from bacteria to humans. The universal cellular lipid storage organelle is the so-called lipid storage droplet (LD). Although ubiquitous, LDs share a simple structure composed of a hydrophobic core that harbors the storage lipids, which is shielded by a droplet-specific phospholipid monolayer to which proteins are attached. The current model of LD biogenesis involves an incorporation of the lipid core into the membrane leaflets of the endoplasmic reticulum (ER) followed by a subsequent budding-like maturation of a LD, which ultimately pinches off. Once released, LD volume can increase by localized lipogenesis or fusion of existing droplets. Storage lipids are re-mobilized enzymatically by lipase activity. Lipase regulation in the adipocyte is heavily studied and involves multiple components including catecholamine signaling, the LD-associated proteins Perilipin and comparative gene identification-58 (CGI-58) and at least two lipases named hormone sensitive lipase (HSL) and adipocyte triglyceride lipase (ATGL). LD regulation outside of the adipocyte is poorly understood and only few components are known. However, there is an urgent need to learn more about ectopic fat depots as mislocalized storage of lipids, for example in the liver or muscle, is an eminent health problem associated with insulin resistance or the metabolic syndrome. We developed a laser-scanning cytometer assay to enable 1,536-well screening and combined the results of the small molecules screen with an RNAi database based on lipid storage. In this assay we tested analogs of the probe in a cytotoxicity assay. NIH Molecular Libraries Probe Production Centers Network [MLPCN] NIH Chemical Genomics Center [NCGC] MLPCN Grant: MH085686 Assay Submitter (PI): Mathias Beller, Max-Planck-Institut fur Biophysikalische Chemie
# 3T3-L1 cells were obtained from ATCC (CL-173). Pre-adipocyte medium (PM-1),differentiation medium (DM-2) and after adipocyte medium (AM-1) were purchased from Zen-Bio (# PM-1-L1, DM-2-L1, AM-1-L1). […] of PM-1containing 3,000 cells was dispensed into each well of a 96-well plate (Corning, #3340), and the assay plates were incubated at 37 °C, 95% humidity and 5% CO2 for 3-5 days. The differentiation of pre-adipocyte to adipocyte was induced by removing the pre-adipocyte medium and replacing with […] of differentiation medium. […] of compounds at different concentrations dissolved in differentiation medium were added to the assay plates, along with medium exchange for differentiation to test their effects on adipocyte differentiation. The final DMSO concentration was 0.5%. Triacsin C (Sigma-Aldrich T-4540), an inhibitor of long-chain fatty acyl CoA synthetase that blocks synthesis of triglycerides, was used as a positive control for lipid under-storage. After 3 days, differentiation medium was replaced with 200ul of adipocyte maintenance medium and assay plates were incubated for 4 days. Cells were then fixed using4% of paraformaldehyde in PBS for 30 minutes at room temperature, washed 3 times with PBS buffer. Finally, the cells were stained using […] of PBS containing BODIPY lipid dye 493/530 (1:2000 -, Life Technologies, # D-3922), Hoechst 33342 (1:1000, Life Technologies, #H3570) and CellMask deep red dye (1:10,000 , Life Technologies, #H32721). Images were acquired using InCell 2000 (GE), number of cells, number of lipids, size of lipids and cells were analysis using GE Investigator software.
Structure (SMILES),"activity change, negative = cytotoxicity",Potency
CCOc1ccc(CCNC(=O)c2ccnn2Cc2cccc(C)c2)cc1OCC,6.45%,–
CCn1c(C(=O)NCCc2ccc(OC)cc2)cc2sccc21,28.8%,–
CC(C)Oc1ccc(CCNC(=O)c2cc3sccc3n2Cc2ccccc2)cc1OC(C)C,8.18%,–
CCOc1cc(F)c(CCNC(=O)c2cc3sccc3n2Cc2ccccc2)cc1OCC,7.21%,–
CCOc1ccc(CCNC(=O)c2cccc(C(=O)c3ccccc3)c2)cc1OCC,-9.68%,–
CCOc1ccc(CCNC(=O)c2cc3sccc3n2Cc2ccccc2)cc1OCC,-8.87%,–
CCOc1ccc(CCNC(=O)c2cc3sccc3n2C)cc1OCC,17.7%,–
CCOc1ccc(CCNC(=O)c2cc3ccccc3o2)cc1OCC,21.8%,–
CCOC(=O)C1CCN(C(=O)C(C)(C)NC(=O)Nc2ccc(-c3ccccc3)cc2)CC1,20.7%,–
CCOc1ccc(CCNC(=O)c2cc3sccc3n2Cc2ccccn2)cc1OCC,1.82%,–
CCOc1cc(CCNC(=O)c2cc3sccc3n2Cc2ccccc2)cc(F)c1OCC,–,7.08 µM (active)
CCOc1ccc(CCNC(=O)c2cc3sccc3n2Cc2ccncc2)cc1OCC,-7.21%,–
